{"source": "PubChem BioAssay", "note": "Where “and” joins values, the source holds several entries; their conditions need not be identical. Equal entries are not always repeated. Calls of active or inactive are those of the source. How the calls were made is not given here.", "data": [{"assay": "altered dexamethasone sensitivity, NF-kB reporter, cell-based, luciferase, IL-1B stimulus (AID 624486);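 on percent of negative control (+Dex): 100% = mean signal of vehicle control wells on the plate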", "settings": "IL-1B + dexamethasone, luminescence; percent of negative control (+Dex): actives lie on both sides, concentration not given here; z-score: measured here: IL-1B alone, no Dex", "values": [{"smiles": "CCn1c(-c2nonc2N)nc2cnc(Oc3cccc(NC(=O)c4ccc(OCCN5CCOCC5)cc4)c3)cc21", "z-score": -3.25, "percent of negative control (+Dex)": "50.5% (inactive)"}, {"smiles": "COc1cccc(-n2ncc3c(N/N=C/c4ccc(F)cc4)ncnc32)c1", "percent of negative control (+Dex)": "93.5% (inactive)", "z-score": 0.76}, {"smiles": "COc1cc2ncn(-c3cc(OCc4ccccc4S(C)(=O)=O)c(C#N)s3)c2cc1OC", "z-score": -0.135, "percent of negative control (+Dex)": "72.5% (inactive)"}, {"smiles": "COc1ccc(COc2ccc(Cc3cnc(N)nc3N)cc2OC)cc1", "z-score": -0.44, "percent of negative control (+Dex)": "90% (inactive)"}, {"smiles": "CN(C)c1cc2c(Nc3ccc4c(cnn4Cc4ccccc4)c3)ncnc2cn1", "percent of negative control (+Dex)": "68% (inactive)", "z-score": -1.64}, {"smiles": "CN1CCC(n2cnc(-c3ccc(F)cc3)c2-c2ccnc(Nc3ccccc3)n2)CC1", "z-score": -0.08, "percent of negative control (+Dex)": "101% (inactive)"}, {"smiles": "N#Cc1c(NC(=O)c2ccccc2F)sc2c1CCCC2", "z-score": 14.4, "percent of negative control (+Dex)": "282% (active)"}, {"smiles": "CC(=O)Nc1cccc(C#Cc2cncnc2Nc2ccc(OCc3cccc(F)c3)c(Cl)c2)c1", "z-score": -0.925, "percent of negative control (+Dex)": "89.5% (inactive)"}, {"smiles": "CCOc1ccc2c(-c3ccnc(Nc4cc(OC)cc(C(F)(F)F)c4)n3)cnn2n1", "z-score": 1.62, "percent of negative control (+Dex)": "86.5% (inactive)"}, {"smiles": "Nc1nccc(-c2c(-c3ccc(F)cc3)ncn2C2CCNCC2)n1", "percent of negative control (+Dex)": "136% (inactive) and 118% (inactive)", "z-score": "1.59 and 1.56"}, {"smiles": "NC(=O)c1ccc2c(-c3ccnc(NCCCO)n3)c(-c3ccc(F)cc3)nn2c1", "percent of negative control (+Dex)": "106% (inactive)", "z-score": 0.705}, {"smiles": "Cn1cc(C2=C(c3cn(CCCSC(=N)N)c4ccccc34)C(=O)NC2=O)c2ccccc21", "percent of negative control (+Dex)": "98% (inactive)", "z-score": 0.705}, {"smiles": "O=C1NC(=O)C(c2c[nH]c3ccccc23)=C1c1c[nH]c2ccccc12", "percent of negative control (+Dex)": "98% (inactive)", "z-score": -0.485}, {"smiles": "Fc1cccc(COc2ccc(Nc3ncnc4sc(-c5ccco5)cc34)cc2Cl)c1", "z-score": -0.11, "percent of negative control (+Dex)": "89% (inactive)"}, {"smiles": "Cn1c(=O)c(Oc2ccc(F)cc2F)cc2cnc(NC3CCOCC3)nc21", "percent of negative control (+Dex)": "102% (inactive)", "z-score": -0.045}, {"smiles": "Fc1cccc(COc2ccc(Nc3ncnc4cc(-c5ccc[nH]5)sc34)cc2Cl)c1", "percent of negative control (+Dex)": "66.5% (inactive)", "z-score": -1.57}, {"smiles": "C#Cc1cccc(Nc2ncnc3ccc(OCCCCNCCS(C)(=O)=O)cc23)c1", "percent of negative control (+Dex)": "70.5% (inactive)", "z-score": -1.95}, {"smiles": "Cn1cc(C2=C(c3cn(CCCN)c4ccccc34)C(=O)NC2=O)c2ccccc21", "percent of negative control (+Dex)": "104% (inactive)", "z-score": -0.65}, {"smiles": "O=S1CCN(Cc2ccc(-c3ccc4ncnc(Nc5ccc(OCc6ccccc6)c(Cl)c5)c4c3)o2)CC1", "percent of negative control (+Dex)": "77% (inactive)", "z-score": -0.87}, {"smiles": "O=C1NC(=O)C(c2ccccc2Cl)=C1Nc1cccc(O)c1", "percent of negative control (+Dex)": "88% (inactive)", "z-score": -0.19}, {"smiles": "NC(=O)c1ccc(-c2nc(-c3ccc4c(c3)OCO4)c(-c3ccccn3)[nH]2)cc1", "z-score": 0.215, "percent of negative control (+Dex)": "92% (inactive)"}, {"smiles": "CN(C)CCOc1ccc(-c2nc(-c3ccc4c(c3)CC/C4=N\\O)c(-c3ccncc3)[nH]2)cc1", "percent of negative control (+Dex)": "118% (inactive)", "z-score": 0.795}, {"smiles": "FC(F)(F)c1cccc(Nc2nccc(-c3cnn4nc(-c5ccccc5)ccc34)n2)c1", "z-score": -0.085, "percent of negative control (+Dex)": "86.5% (inactive)"}, {"smiles": "Nc1ncnc2occ(-c3ccc(NC(=O)Nc4cc(C(F)(F)F)ccc4F)cc3)c12", "z-score": "-4.27 and -2.6", "percent of negative control (+Dex)": "62.5% (inactive) and 72.5% (inactive)"}, {"smiles": "Cn1cc(/C=C2\\C(=O)Nc3cccnc32)c2ccccc21", "percent of negative control (+Dex)": "92.5% (inactive)", "z-score": 0.27}, {"smiles": "Cc1ccc(O)cc1Nc1ccnc2cc(-c3ccccn3)ccc12", "percent of negative control (+Dex)": "89.5% (inactive)", "z-score": -0.24}, {"smiles": "Cn1c(-c2nonc2N)nc2cnccc21", "percent of negative control (+Dex)": "70.5% (inactive)", "z-score": -2.13}, {"smiles": "Fc1ccc(-c2nc3n(c2-c2ccncc2)CCS3)cc1", "percent of negative control (+Dex)": "112% (inactive)", "z-score": 2.42}, {"smiles": "COc1ccc(-c2oc3ncnc(N)c3c2-c2ccc(NC(=O)Nc3cc(C(F)(F)F)ccc3F)cc2)cc1", "percent of negative control (+Dex)": "93.5% (inactive)", "z-score": -2.24}, {"smiles": "NS(=O)(=O)c1ccc(N=Nc2c(O)[nH]c3ccc(Cl)cc23)cc1", "percent of negative control (+Dex)": "112% (inactive)", "z-score": 0.905}]}]}
